Laboratory results taken from the supplement of paper PMC8975748.
Where a name gives a salt, the structure may show the parent alone.

What follows are compounds tested on Saccharomyces cerevisiae BY4741 SeMeCo community (assay: z-score of subpopulation abundance vs DMSO median, subpopulation auxotrophic for HLM; higher = larger share of this subpopulation than in DMSO controls). Conditions: 10 µM; 24 h; SM minimal medium; subpopulation (auxotrophy): HLM.
Protocol: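 Fluorescent four-plasmid SeMeCo (self-establishing metabolically cooperating S. cerevisiae BY4741 community; plasmids pH-mRuby2, pL-mWasabi, pU-eCFP, pM-TagRFP657) was grown 24 h in minimal SM medium with each Selleck FDA-approved drug at 10 µM in 384-well plates. Cells were fixed and imaged by high-content confocal microscopy. For each auxotrophic subpopulation (and the prototroph), a z-score gives the deviation from the DMSO vehicle-control population median.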

| Compound | z-score of subpopulation abundance |
| --- | --- |
| COc1cc2c(cc1OC)C1CC(=O)C(CC(C)C)CN1CC2 (centres undefined) [Tetrabenazine (Xenazine)] | 3.78 |
| CCN(CC)CCOC(=O)C(O)(c1ccccc1)c1ccccc1 [Benactyzine hydrochloride] | 0.1 |
| CC(NC(C)(C)C)C(=O)c1cccc(Cl)c1 (centres undefined) [Amfebutamone (Bupropion) HCl] | 0.09 |
| CN[C@@H]1[C@@H](O)[C@@H](O[C@@H]2[C@@H](O)[C@H](O[C@H]3O[C@H](CN)CC[C@H]3N)[C@@H](N)C[C@H]2N)OC[C@]1(C)O.CN[C@@H]1[C@@H](O)[C@@H](O[C@@H]2[C@@H](O)[C@H](O[C@H]3O[C@H]([C@@H](C)N)CC[C@H]3N)[C@@H](N)C[C@H]2N)OC[C@]1(C)O.CN[C@@H]1[C@@H](O)[C@@H](O[C@@H]2[C@@H](O)[C@H](O[C@H]3O[C@H]([C@@H](C)NC)CC[C@H]3N)[C@@H](N)C[C@H]2N)OC[C@]1(C)O [Gentamicin Sulfate] | 0.75 |
| Oc1cc(Cl)ccc1Oc1ccc(Cl)cc1Cl [Triclosan] | 1.15 |
| O=c1cccc2n1C[C@@H]1CNC[C@H]2C1 [Cytisine] | -0.15 |
| CNC1CC(N)C(O)C(OC2OC(CO)C(O)C3OC4(OC(C(N)CO)C(O)C(O)C4O)OC23)C1O (centres undefined) [Hygromycin B] | -0.02 |
| CC(=O)OCC1=C(C(=O)O)N2C(=O)C(N)C2SC1 (centres undefined) [7-Aminocephalosporanic acid] | -0.1 |
| CN(C)[C@@H]1C(=O)C(C(N)=O)=C(O)[C@@]2(O)C(=O)C3=C(O)c4c(O)ccc(Cl)c4[C@@](C)(O)[C@H]3C[C@@H]12 [Chlortetracycline HCl] | -0.55 |
| CC(C)N(CCC(C(N)=O)(c1ccccc1)c1ccccn1)C(C)C (centres undefined) [Disopyramide] | 0.67 |
| Cc1cc(O)ccc1Cl [Chlorocresol] | -0.58 |
| CCC1=C[C@H]2CN3CCc4c([nH]c5ccccc45)[C@](C(=O)OC)(C2)[C@H]13 [Catharanthine] | -0.68 |
| O=[N+]([O-])C(Br)(CO)CO [Bronopol] | -0.88 |
| CCN1CC2(OC(=O)c3ccccc3NC(C)=O)CCC(OC)C34C1C(CC23)C1(O)CC(OC)C2CC4C1(O)C2OC (centres undefined) [Lappaconitine] | -0.42 |
| NCCc1c[nH]c2ccc(O)cc12 [Serotonin HCl] | -0.77 |
| CC[N+](C)(CC)CCOC(=O)C(O)(c1ccccc1)c1ccccc1 [Methylbenactyzine Bromide] | -1.19 |
| CCN(C)C(=O)Oc1cccc([C@H](C)N(C)C)c1 [Rivastigmine Tartrate] | 0.01 |

| Compound | z-score of subpopulation abundance |
| --- | --- |
| NC(=O)CN1CCCC1=O [Piracetam] | 1.38 |
| COc1ccc(C(CN(C)C)C2(O)CCCCC2)cc1 (centres undefined) [Venlafaxine HCl] | -0.22 |
| C[CH2][Hg][S]c1ccccc1C(=O)[O-].[Na+] [Thimerosal] | 131 |
| CN(C)C(=O)Oc1ccc[n+](C)c1 [Pyridostigmine Bromide] | 0.28 |
| COc1ccc2[nH]cc(CCN)c2c1 [5-Methoxytryptamine] | 0.21 |
| C=CN1CCCC1=O.II [Povidone iodine] | 0.98 |
| CC[C@H]1[C@@H]2C[C@H]3[C@@H]4N(C)c5ccccc5[C@]45C[C@@H]([C@@H]2[C@H]5O)N3[C@@H]1O [Ajmaline] | -0.46 |
| CN1C(=O)COc2c(C(=O)NC3CN4CCC3CC4)cc(Cl)cc21 (centres undefined) [Azasetron HCl] | 1.29 |
| C=C(C)[C@H]1Cc2c(ccc3c2O[C@@H]2COc4cc(OC)c(OC)cc4[C@@H]2C3=O)O1 [Rotenone (Barbasco)] | 0.69 |
| C[C@H]1O[C@H](O[C@H]2[C@H](O)[C@@H](O)[C@@H](O)[C@H](O)[C@@H]2O)[C@@H](N)C[C@@H]1NC(=N)C(=O)O [Kasugamycin hydrochloride] | -0.54 |
| CN(C)[C@@H]1C(=O)C(C(N)=O)=C(O)[C@@]2(O)C(=O)C3=C(O)c4c(O)cccc4[C@@](C)(O)[C@H]3[C@H](O)[C@@H]12 [Oxytetracycline (Terramycin)] | 2.78 |
| C[N+](C)(C)CCCCCCCCCC[N+](C)(C)C [Decamethonium Bromide] | -0.27 |
| CCCN1C[C@H](CSC)C[C@@H]2c3cccc4[nH]cc(c34)C[C@H]21 [Pergolide Mesylate] | -0.43 |
| Nc1nc(N)nc(NC2CC2)n1 [Cyromazine] | 0.4 |
| O=C(O[C@H]1C[N+]2(CCCOc3ccccc3)CCC1CC2)C(O)(c1cccs1)c1cccs1 [Aclidinium Bromide] | -0.51 |
| CN1[C@@H]2CC[C@H]1C[C@@H](OC(=O)C(CO)c1ccccc1)C2 (some centres undefined) [Atropine sulfate monohydrate] | -0.94 |
| CC(=O)O[C@H]1C[C@@H]2CC[C@@H]3[C@H](CC[C@@]4(C)[C@H]3C[C@H]([N+]3(C)CCCCC3)[C@@H]4OC(C)=O)[C@@]2(C)C[C@@H]1[N+]1(C)CCCCC1 [Pancuronium dibromide] | -0.05 |
